Rango complex inh – Rango-importin beta binding inhibition; Potency, µM (series often up to 92.2 µM); actives 0.031% (n = 340,000); Rango CFP/YFP FRET sensor + importin beta, 45 min; Q14974; AID 540263; calls by dose curve; further: nearly all actives have a fitted effect of over 15% in size
Target sequence (Q14974 whole entry, looked up): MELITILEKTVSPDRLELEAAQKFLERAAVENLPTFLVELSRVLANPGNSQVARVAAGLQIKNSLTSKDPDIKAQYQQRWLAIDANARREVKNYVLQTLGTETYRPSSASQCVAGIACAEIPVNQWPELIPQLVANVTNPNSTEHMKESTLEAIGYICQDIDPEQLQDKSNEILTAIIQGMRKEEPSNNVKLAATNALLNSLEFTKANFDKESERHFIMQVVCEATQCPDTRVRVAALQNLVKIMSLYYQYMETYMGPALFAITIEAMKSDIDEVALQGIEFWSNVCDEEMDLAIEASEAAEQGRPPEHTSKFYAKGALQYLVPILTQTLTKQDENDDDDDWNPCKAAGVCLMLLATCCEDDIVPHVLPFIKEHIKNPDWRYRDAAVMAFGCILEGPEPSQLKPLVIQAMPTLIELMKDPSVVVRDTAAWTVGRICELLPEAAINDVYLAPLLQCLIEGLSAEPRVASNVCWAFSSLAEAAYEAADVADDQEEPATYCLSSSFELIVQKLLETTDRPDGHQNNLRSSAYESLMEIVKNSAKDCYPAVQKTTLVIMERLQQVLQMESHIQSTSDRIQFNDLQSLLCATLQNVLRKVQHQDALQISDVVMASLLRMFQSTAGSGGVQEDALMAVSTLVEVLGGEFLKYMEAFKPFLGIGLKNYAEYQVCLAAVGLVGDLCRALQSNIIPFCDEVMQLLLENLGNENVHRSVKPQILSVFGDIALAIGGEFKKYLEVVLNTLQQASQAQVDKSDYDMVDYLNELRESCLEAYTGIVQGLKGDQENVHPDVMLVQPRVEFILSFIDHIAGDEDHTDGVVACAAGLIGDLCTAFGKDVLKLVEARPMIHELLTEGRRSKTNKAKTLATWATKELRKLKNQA
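FRET biosensor (snurportin 1 IBB flanked by EYFP and cerulean), 50 nM, with compound 5 min, then 0.125 microM importin beta in PBS, 1 mM DTT, 0.02% Tween-20, 0.1% BSA. CFP/YFP ratio read after 45 min at room temperature; pre-read flags interference.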
S-ASM inh – inhibitors of human secretory acid sphingomyelinase | placental ASM, HMU-PC fluorogenic substrate, 60 min | P17405 | Potency, µM (highest dose often 57.5 µM), most hits filed as inhibitors | actives 0.006% (n = 340,000)
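Steps: dispense placental human ASM, pin compound, wait 10 min at room temperature, add HMU-PC0 substrate at 9 uM final, incubate 60 min at 37 °C, add stop solution raising pH to 10, read fluorescence.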
Rango release inh – prevents RanGTP from dissociating the Rango-importin beta complex; O95149+P62826; Biochemical FRET Rango-importin beta, RanGTP-induced dissociation; Potency, µM (doses to about 46.1 µM); actives 0.071% (n = 340,000); AID 540253; calls by dose curve; further: nearly all actives have a fitted effect of over 45% in size
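FRET read at 45 min, room temperature: inhibitors block the CFP/YFP signal rise when RanGTP (0.6 uM Ran, 2 mM GTP, 0.2 uM RCC1) frees Rango (0.1 uM) from importin beta (0.25 uM). Pre-read after 5 min compound exposure flags interference.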
Abeta rescue – compounds reversing amyloid beta toxicity in yeast. yeast expressing A-beta42, growth rescue, OD600, 48 h; response scale: 0% DMSO, 100% iron-clioquinol control. Potency, µM (doses to about 46.1 µM), most hits filed as activators. actives 0.063% (n = 410,000); further: nearly all actives have a fitted effect of over 55% in size
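Yeast A-beta toxicity model in growth medium with pinned compounds, 48 h at 30 C; growth read as absorbance at 600 nm. Normalized to FeCl3/clioquinol equimolar mix (positive) and DMSO (negative).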
TDP-43 yeast inh – rescues yeast growth from TDP-43 toxicity; TDP-43 expressing yeast growth rescue, BacTiter-Glo, 24 h; Potency, µM (top dose mostly 46.1 µM), actives largely listed as activators; actives 1.8% (n = 410,000); further: nearly all actives have a fitted effect of over 50% in size
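Yeast expressing TDP-43 (pregrown in raffinose, seeded at OD600=0.02 in galactose medium) exposed to compounds 24 hr at 30 deg C. Growth read by BacTiter-Glo luminescence; rescue of toxicity appears as increased signal.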
aSyn rescue – alpha-synuclein toxicity inhibition in yeast | actives 0.14% (n = 370,000) | Potency, µM (top dose mostly 46.1 µM), most hits filed as activators | Yeast expressing alpha-synuclein, growth rescue, BacTiter-Glo, 24 h | AID 652106; further: nearly all actives have a fitted effect of over 65% in size
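Readout is rescue of growth in alpha-synuclein-expressing yeast, so inhibitors of toxicity appear as activators. Growth after 24 hr at 30 deg C in galactose medium is quantified by luminescence.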
A number is an active result; – = inactive; ? = inconclusive; · = no result shown; [ ] = dose if it differs, or a comment. Rows were chosen to be rich in hits. Some 2% of all compounds tested hit in one or more screens of this group. Unless noted, the call rests on the fitted dose curve; in most records, active means well fitted curve in the direction sought with a large enough effect; inconclusive means small, poorly fitted or top-dose-only effect, or another doubt; inactive means no such curve, though single readings can be large; an effect the other way counts as inactive or inconclusive.

SMILES	Rango complex inh	S-ASM inh	Rango release inh	Abeta rescue	TDP-43 yeast inh	aSyn rescue
COc1ccccc1-c1noc2ncnc(Nc3ccccc3C)c12	–	–	–	–	?	–
Cc1cc(C)cc(Nc2c3c(nc4ncnn24)CCC3)c1	–	–	–	–	?	?
O=C1c2ccccc2N2C(=O)c3ccccc3[C@H]2N1c1ccccc1	–	–	–	–[9.22 µM]	20µM	–
CCOc1ccc(Nc2nnc(-n3nc(C)cc3C)c3ccccc23)cc1	·	·	·	–	–	·
CC(=O)N1CCc2cc(Br)cc(S(=O)(=O)N3CCC(C)CC3)c21	·	·	·	–	–	·
O=C(Nc1nc(-c2ccc(Cl)s2)cs1)c1cccs1	?	–	?	–	?	–
CC(C)CC(COCc1ccc(Cl)cc1)N1CCN(C(=O)c2cccc(C(F)(F)F)c2)CCC1=O (stereo not given)	–	–	–	–	–	–
CCOc1ccc(NC(=O)CC2CC(C)(C)OC2=O)cc1 (stereo not given)	–	–	–	–	–	–
C=CCOC(=O)C1=C[C@H](c2ccc(Br)cc2)[C@@H](CCCO)[C@H](OCC)O1	–	–	–	–	22.4µM	–
O=c1c2sccc2nc(SCc2ccc([N+](=O)[O-])cc2)n1Cc1ccccn1	?	–	–	–	22.4µM	–
O=C(NC(=S)N1CCN(c2nc(-c3ccccc3)cs2)CC1)c1cncc(Br)c1	–	–	–	?	15.8µM	?
Cc1cccc(C)c1OCCOC(=O)c1n[nH]c2ccccc12	–	–	–	?	–[1.82 µM]	–
CCNC(=O)CN(c1ccc(Cl)cc1)S(=O)(=O)c1ccccc1	–	–	?	–	11µM	–
CC(NC(=O)c1ccc(N2Cc3ccccc3Oc3ncccc32)s1)c1ccccc1 (stereo not given)	·	·	·	–	–	·
O=C(NC1CCCC1)c1cnn2c1NC(=C1CC1)C=C2C(F)F	·	·	·	·	·	–
COc1cc(NC(=O)C(Cc2ccccc2)NS(=O)(=O)c2cccc3nsnc23)cc(OC)c1 (stereo not given)	·	·	·	–	–	·
N#Cc1ccc(NC(=S)/N=C(\N)c2ccccc2)cc1	·	·	·	?	11µM	–
CCN(CC)CCCNC(=O)Cn1nc(C)n2c(cc3sccc32)c1=O	·	·	·	–	–	·
CCOc1ccc(C(=O)OC(C)C(=O)N2CCN(Cc3ccccc3)CC2)cc1 (stereo not given)	–	–	–	–	3.2µM	–
Clc1cccc(Cc2c(-c3ccccc3)nc3c4ccccc4ccn23)c1	·	·	·	–	11.2µM	?
O=C(NCC1CCCO1)c1ccc(COc2ccc(Cl)cc2)cc1 (stereo not given)	–	–	–	–	–	–
CCCCN1C(=O)C(O)(CC(=O)c2ccc(CC)cc2)c2cc(Br)ccc21 (stereo not given)	·	·	·	–	18µM	·
Clc1ccccc1-c1nn2c(-c3ccccn3)nnc2s1	–	–	–	–	13µM	–
COc1ccc(C=NN=C2c3ccccc3-c3ccccc32)cc1O	–	–	–	–	18µM	–
Cc1cc(C)cc(C(=O)NCCc2csc(-c3ccc(C(F)(F)F)cc3)n2)c1	·	·	·	–	–	·
SMILES	Rango complex inh	S-ASM inh	Rango release inh	Abeta rescue	TDP-43 yeast inh	aSyn rescue
O=C(NCc1ccc(F)cc1Cl)c1ccc(CSCc2ccccc2Cl)o1	·	·	·	–	?	·
O=C1C=C(c2ccccc2Oc2ccccc2)C[C@@H](c2ccc(F)cc2)C1	·	·	·	–	–	–
CCCCCCC(=O)c1c(C)[nH]c(C(=O)OCC)c1C	–	–	–	–	10µM	–
COc1ccc(-c2nc(NC(=O)Cn3ccc(C(F)(F)F)n3)sc2C)cc1	–	–	–	–	35µM	–
O=C(Cc1ccc(Cl)cc1)N1CCN(c2ccc(F)cc2)CC1	–	–	–	–	–	–
CCCc1cc(=O)oc2cc(OCC(=O)N(C)C)c(Cl)cc12	–	–	–	–	–	–
O=C(Nc1ccc2c(c1)OCCO2)C(c1ccncc1)n1c(=O)c(-c2cc3ccccc3[nH]2)nc2ccccc21 (stereo not given)	·	·	·	–	28.2µM	–
CCC(C)Sc1cc(-c2nc3ccc(C)cn3c2NCc2ccccc2)ccc1OC (stereo not given)	?	–	15µM	–	–	–
Cc1ccc2ccc3ccc(C)nc3c2n1	–	–	–	–	4.5µM	–
Cn1nc(-c2ccncc2)nc2c(=O)n(C)c(=O)nc1-2	·	·	·	·	·	–
Cc1ccc(C)c(OCCn2nnc3ccccc32)c1	–	–	–	–	?	–
C/C(=N\NC(=S)NCc1ccccc1)c1ccc2c(c1)OCCO2	–	–	–	–	12.6µM	–
CCCc1nc(SCc2cc(=O)c3ccc(C)c(C)c3[nH]2)n[nH]1	·	·	·	–	–	·
CC1CN(C(=O)Nc2ccc3snnc3c2)c2ccccc21 (stereo not given)	–	–	–	–	16µM	–
Cc1ccc2nc3c(cc(C#N)c(=O)n3-c3nnc(SCc4ccccc4)s3)c(=O)n2c1	·	·	·	–	–	·
CCOC(=O)Cc1csc(NC(=O)COc2ccc3ccccc3c2)n1	–	–	–	?	13µM	–
COCCCNc1nc(NCc2ccc(C)cc2)c2cnn(C)c2n1	·	·	·	–	–	·
Cc1ccc(-c2nc3ccc(C)cn3c2Cc2cccc(Cl)c2)cc1	·	·	·	–	–	–
COc1ccc(NC(=O)c2ccccc2OCC(=O)Nc2ccc(Br)cc2)cc1	·	·	·	·	·	–
CCOC(=O)N1CCC(N(CCN(C)C)C(=S)Nc2ccc(Oc3ccccc3)cc2)CC1	–	–	–	–	–	20µM
O=C(NC(=S)Nc1ccccc1N1CCCCC1)c1ccc(F)cc1Cl	–	–	–	–	–	–
Cc1ccc(S(=O)(=O)c2c(N)n(-c3ccccc3)c3nc4ccccc4nc23)cc1	?	–	14.6µM	–	–	–
COc1ccc(C)cc1NC(=O)C1CCN(S(=O)(=O)c2c(C)noc2/C=C/c2ccco2)CC1	·	·	·	–	–	·
O=c1cnn([C@@H]2O[C@H](CO)[C@@H](O)[C@H]2O)c(=O)[nH]1	–	–	–	?	–	5.62µM
CCc1cccc(C)c1NC(=O)C1CCN(S(=O)(=O)Cc2ccccc2)CC1	·	·	·	–	–	·
SMILES	Rango complex inh	S-ASM inh	Rango release inh	Abeta rescue	TDP-43 yeast inh	aSyn rescue
COc1cccc(-c2nn3c(-c4ccco4)nnc3s2)c1	–	–	–	–	7.1µM	·
N/C(=N\C(=S)Nc1ccc2c(c1)OCO2)c1ccccc1	·	·	·	?	20µM	–
c1ccc(CSc2nc3ncccn3n2)cc1	–	–	–	–	16µM	–[1.84 µM]
CCN1CCN(C(=O)c2c(C)nn(-c3ccc(F)cc3)c2-n2cccc2)CC1	·	·	·	–	–	–
Fc1ccc(Nc2ncnc3sc4c(c23)CCC4)cc1	–	–	–	–	18µM	32µM
Cc1cccc(CSCCNC(=O)CSCc2ccc([N+](=O)[O-])cc2)c1	–	–	–	–	18µM	–
Oc1ccc(Oc2ccc(Oc3ccc(O)cc3)cc2)cc1	–	–	–	–	20µM	–
COc1ccc(OC)c(-c2cc(C(=O)N3CCOCC3)no2)c1	–	–	–	–	–	–
Cc1ccc(Nc2c3c(nc4nncn24)CCC3)cc1C	·	·	·	–	?	·

Source: PubChem
